Reference: PubChem BioAssay (Tox21)
Inconclusive results are not listed. Active and inactive are the calls of the source. Unless noted, calls follow the shape of the dose curve; as a rule, active = well fitted curve in the direction sought with a large enough effect in the repeat runs; inconclusive = weak or mixed curves; inactive = no such curve, though single readings can be large; an effect the other way counts as inactive or inconclusive.

Tests used:
[1] = qHTS assay to identify small molecule agonists of the vitamin D receptor (VDR) signaling pathway - cell viability counter screen (AID 743224); also: series mostly up to about 63 µM; nearly all actives have a fitted effect of over 50% in size
Method in brief: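 Compounds were pin-transferred onto VDR-bla cells plated 4 h earlier; following 16 h incubation at 37C, cell viability was quantified by CellTiter-Glo luminescence after 30 min at room temperature.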

[2] = qHTS assay to identify small molecule antagonists of the vitamin D receptor (VDR) signaling pathway - cell viability counter screen (AID 743225); also: nearly all actives have a fitted effect of over 50% in size
Method in brief: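 Luminescent cell viability (CellTiter-Glo) in VDR-bla HEK 293T cells after 16 h compound exposure at 37C in the presence of 3 nM final 1-alpha,25-dihydroxy vitamin D3.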

[3] = qHTS assay to identify small molecule agonists of the NFkB signaling pathway - cell viability counter screen (AID 1159515; calls by dose curve; also: series mostly up to about 61 µM; nearly all actives have a fitted effect of over 55% in size)
Method in brief: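 Parallel cytotoxicity counter screen in ME-180 cells carrying an NFkB-response-element beta-lactamase reporter, 2,000 cells/well. Compound exposure lasted 5 hr at 37 C, 5% CO2. Cell viability was quantified by CellTiter-Glo luminescence.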

[4] = qHTS assay to identify small molecule agonists of the endoplasmic reticulum stress response signaling pathway (AID 1159516; active = well fitted activation curve with a large enough effect in the signal ratio in the repeat runs, not every such curve was filed as active; the % refers to the signal ratio)
Method in brief: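 Using a HeLa line with an ESRE-driven beta-lactamase gene, agonist activity was measured by FRET substrate fluorescence (460 and 530 nm emission) after cells were treated with compounds for 5 hr at 37 C and 5% CO2.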

[5] = qHTS assay to identify small molecule agonists of the endoplasmic reticulum stress response signaling pathway - cell viability counter screen (AID 1159517; calls by dose curve;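 also: HeLa cells carrying an ER stress response element beta-lactamase reporter; series mostly up to about 61 µM; nearly all actives have a fitted effect of over 50% in size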)
Method in brief: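 After overnight attachment, ESRE-bla HeLa cells were treated with Tox21 library compounds for 5 hr. CellTiter-Glo luminescence, read 30 min post-addition at room temperature, reported viability.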

[6] = qHTS assay to identify small molecule antagonists of the retinoid-related orphan receptor gamma (ROR-gamma) signaling pathway - cell viability counter screen (AID 1159520); also: nearly all actives have a fitted effect of over 50% in size
Method in brief: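 Cytotoxicity was read from cellular ATP (CellTiter-Glo luminescence) after 16 hr at 37 C with 1 uM doxycycline induction. The inducer was added 2 hr after compound transfer to Tet-on ROR gamma CHO cells.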

[7] = target: Nuclear receptor ROR-gamma (Homo sapiens) (UniProt P51449); test: qHTS assay to identify small molecule antagonists of the retinoid-related orphan receptor gamma (ROR-gamma) signaling pathway (AID 1159521)
Method in brief: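 CHO cells expressing RORγ under a TET-on promoter, luciferase under RORE control. Dox 1 uM final, 16 h; compounds added 2 h prior. Luminescence decrease measured.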

[8] = qHTS assay to identify small molecule agonists of the AP-1 signaling pathway - cell viability counter screen (AID 1159525; calls by dose curve; also: nearly all actives have a fitted effect of over 55% in size)
Method in brief: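 Intracellular ATP by Cell Titer Glo luminescence (30 min, RT) in the same ME-180 AP-1-bla wells after the 5 h compound exposure at 37 °C. Normalised to tetra n-octyl ammonium bromide and DMSO controls.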

[9] = qHTS assay to identify small molecule agonists of the AP-1 signaling pathway (AID 1159526; calls by dose curve)
[10] = target: Retinoic acid receptor RXR-alpha (Homo sapiens) (UniProt P19793); test: qHTS assay to identify small molecule agonists of the RXR signaling pathway (AID 1159527; calls by dose curve; also: nearly all actives have a fitted effect of over 35% in size)
Method in brief: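 Beta-lactamase reporter assay, agonist format. Engineered HEK 293T line, charcoal-stripped FBS at 2%, overnight (16 hr) exposure, fluorescence at 460 and 530 nm after 405 nm excitation.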

[11] = qHTS assay to identify small molecule agonists of the RXR signaling pathway - cell viability counter screen (AID 1159529)
Method in brief: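 Same-well viability check after the LiveBLAzer FRET read: CellTiter-Glo added, luminescence measured after 30 min at room temperature. Reporter HEK 293T cells had been treated with compounds for 16 hr following a 5 hr preincubation.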

[12] = qHTS assay to identify small molecule antagonists of the retinoid acid receptor (RAR) signaling pathway - cell viability counter screen (AID 1159551); also: nearly all actives have a fitted effect of over 35% in size
Method in brief: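 ATP-based viability, C3RL4 cells, 6 h at 37 C with 1 uM final retinol co-added after compound; luminescence read 30 min post CellTiter-Glo, RT.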

[13] = qHTS assay to identify small molecule antagonists of the retinoic acid receptor (RAR) signaling pathway (AID 1159552; also: nearly all actives have a fitted effect of over 50% in size)
Method in brief: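 Readout: luciferase luminescence, 30 min post-reagent at RT. Setup: C3RL4 RARE reporter cells, compounds plus retinol 1 uM final, 6 hr incubation at 37 C and 5% CO2.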

[14] = qHTS assay to identify small molecule agonists of the retinoic acid receptor (RAR) signaling pathway (AID 1159553)
Method in brief: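 Quantitative high-throughput format: the Tox21 10K library was tested on C3RL4 RARE-luciferase cells for 6 hr at 37 C and 5% CO2, with luminescence measured after a 30 min room-temperature reagent step.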

[15] = qHTS assay to identify small molecule antagonists of the estrogen related receptor (ERR) signaling pathway - cell viability counter screen (AID 1224818);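 also: series mostly up to about 46 µM; viability measured after 17.5 h of compound exposure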
Method in brief: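 Quantitative high-throughput viability counter screen in ERR cells. Compounds (DMSO) incubated 17.5 h at 37 C; read-out was CellTiter-Fluor fluorescence.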

[16] = qHTS assay to identify small molecule antagonists of the estrogen related receptor (ERR) signaling pathway (AID 1224819)
Method in brief: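 ERR reporter cell line (NTP) plated at 2,000 cells/well, settled 6 h at 37C/5% CO2, then exposed to LOPAC compounds for 18 h at 37C. One-Glo luciferase luminescence read after 30 min at room temperature.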

[17] = qHTS assay to identify small molecule agonists of the estrogen related receptor (ERR) signaling pathway (AID 1224820)
Method in brief: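 Luminescence readout (One-Glo, 30 min RT) from NTP-supplied ERR cell line exposed to compounds for 18 h at 37 C. Cells seeded 2,000 per well and pre-incubated 6 h before pin-tool compound transfer.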

[18] = tested on: estrogen-related receptor alpha (ERRalpha) with PGC-1alpha coactivator, human; test: qHTS assay to identify small molecule antagonists of the estrogen related receptor signaling pathway with the pleiotropic PPARgamma coactivator (PGC) (AID 1224821; calls by dose curve)
Method in brief: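 PGC/ERR reporter cells; 6 h pre-incubation 37 C/5% CO2; pin-tool compound in DMSO, 18 h 37 C; One-Glo added, 30 min RT; luminescence read. qHTS antagonist mode.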

[19] = qHTS assay to identify small molecule antagonists of the estrogen related receptor signaling pathway with the pleiotropic PPARgamma coactivator (PGC) cell viability counter screen (AID 1224822; also: series mostly up to about 46 µM)
Method in brief: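 Cytotoxicity in the PGC/ERR cell line is assessed with CellTiter-Fluor, read as fluorescence intensity 30 min after reagent addition, following 17.5 h compound treatment at 37 C.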

Measured: Potency

Chain of Retinoic acid receptor RXR-alpha (Homo sapiens) (P19793 whole entry, looked up): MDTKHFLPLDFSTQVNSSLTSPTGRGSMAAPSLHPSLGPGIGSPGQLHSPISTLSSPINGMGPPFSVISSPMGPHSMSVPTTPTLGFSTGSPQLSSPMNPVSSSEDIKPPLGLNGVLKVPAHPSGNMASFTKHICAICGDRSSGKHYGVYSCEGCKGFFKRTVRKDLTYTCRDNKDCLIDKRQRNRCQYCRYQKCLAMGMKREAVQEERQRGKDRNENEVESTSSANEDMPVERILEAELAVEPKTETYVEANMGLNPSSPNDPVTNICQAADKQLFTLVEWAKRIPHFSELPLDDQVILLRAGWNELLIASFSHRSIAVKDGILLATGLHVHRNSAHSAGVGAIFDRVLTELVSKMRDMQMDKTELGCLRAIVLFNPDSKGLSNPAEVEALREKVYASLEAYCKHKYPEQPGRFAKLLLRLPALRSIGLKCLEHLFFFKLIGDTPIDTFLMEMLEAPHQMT

O=c1n(CCO)c(=O)n(CCO)c(=O)n1CCO
inactive: [1] | [2] | [3] | [4] | [5] | [6] | [7] | [8] | [9] | [10] | [11] | [12] | [13] | [14]

Cc1cccc(C)c1NC(=O)C(C)N (configuration not stated)
inactive: [1] | [3] | [5] | [6] | [7] | [8] | [9] | [10] | [11] | [12] | [14] | [15] | [16] | [17] | [18] | [19]

CC(C)c1cc2c(cc1S(=O)(=O)O)[C@@]1(C)CCC[C@@](C)(C(=O)O)[C@@H]1CC2
inactive: [1] | [3] | [4] | [5] | [6] | [7] | [8] | [9] | [11] | [12] | [13] | [14]

O=C(O)COc1nn(Cc2ccccc2)c2ccccc12
inactive: [1] | [2] | [3] | [4] | [5] | [6] | [7] | [8] | [9] | [10] | [11] | [12] | [13] | [14]

CCC=O
inactive: [1] | [2] | [3] | [5] | [6] | [7] | [8] | [9] | [10] | [11] | [12] | [13] | [14]

O=C[C@H](O)[C@@H](O)[C@H](O)[C@H](O)CO
inactive: [1] | [2] | [3] | [4] | [5] | [6] | [7] | [8] | [9] | [11] | [12]

N=C(N)c1ccc(OCCCOc2ccc(C(=N)N)cc2)cc1
inactive: [1] | [2] | [3] | [4] | [5] | [6] | [7] | [8] | [9] | [11] | [12] | [13]

COCCCOCCCOC
inactive: [1] | [2] | [3] | [4] | [5] | [6] | [7] | [8] | [9] | [10] | [11] | [12] | [14]

COC(=O)c1ccc(C)cc1C1=NC(C)(C(C)C)C(=O)N1 (configuration not stated)
inactive: [1] | [2] | [3] | [4] | [5] | [6] | [7] | [8] | [9] | [10] | [11] | [12] | [13] | [14]

CC(=O)OCC(=O)[C@@]1(O)CC[C@H]2[C@@H]3CCC4=CC(=O)CC[C@]4(C)[C@H]3C(=O)C[C@@]21C
inactive: [1] | [3] | [5] | [6] | [7] | [8] | [9] | [10] | [11] | [12] | [14] | [15] | [19]
